This is an account of results in PubChem BioAssay (NCATS).

For assay [1], the target named is Nucleoprotein (Lymphocytic choriomeningitis virus (strain Armstrong)) (UniProt P09992). Description: qHTS for Inhibitors of the Functional Ribonucleoprotein Complex (vRNP) of Lymphocytic Choriomeningitis Arenaviruses (LCMV): LCMV Primary Screen - GLuc reporter signal (AID 1347086; calls by dose curve; also: series mostly up to about 57 µM; nearly all actives have a fitted effect of over 70% in size). In general terms: Quantitative high-throughput screening tests each substance at several concentrations.

Assay [2] is described as follows: qHTS of pediatric cancer cell lines to identify multiple opportunities for drug repurposing: Primary screen for TC32 cells (AID 1347089). Also: nearly all actives have a fitted effect of over 60% in size. The procedure, abridged: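 A viability screen of TC32 cells was run over 48 h, with primary MIPE doses spanning 0.78 nM–46 µM and NPC doses 0.59 nM–46 µM. ATP luminescence (CellTiter-Glo) served as the read-out.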
Assay [3] is described as follows: qHTS of pediatric cancer cell lines to identify multiple opportunities for drug repurposing: Primary screen for DAOY cells (AID 1347090). Also: nearly all actives have a fitted effect of over 55% in size. Also: potency is read from the fitted curve at half-maximal effect. Summed up: (§1)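 Viability measured as metabolically active cells via CellTiter-Glo luminescence following 48 hours of compound exposure, 11-point dilutions in confirmatory testing. 500-1,000 cells/well plated 5 hours before dosing; controls were DMSO and 2.3 µM bortezomib.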

Assay [4] is described as follows: qHTS of pediatric cancer cell lines to identify multiple opportunities for drug repurposing: Primary screen for SJ-GBM2 cells (AID 1347091). Also: potency is read from the fitted curve at half-maximal effect. The procedure, abridged: as §1
Assay [5] can be described thus: qHTS of pediatric cancer cell lines to identify multiple opportunities for drug repurposing: Primary screen for A673 cells (AID 1347092). Also: nearly all actives have a fitted effect of over 45% in size. Also: potency is read from the fitted curve at half-maximal effect. Summed up:
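Titration-based qHTS on A673 cells: MIPE compounds spanned 11 points (0.78 nM to 46 µM final), NPC compounds 8 points (0.59 nM to 46 µM final). Viability after 48 h was measured by ATP luminescence.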

Assay [6] can be described thus: qHTS of pediatric cancer cell lines to identify multiple opportunities for drug repurposing: Primary screen for SK-N-MC cells (AID 1347093). Also: potency is read from the fitted curve at half-maximal effect. The procedure, abridged:
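Metabolically active cells were quantified by ATP-dependent luminescence (CellTiter-Glo, 15 min at room temperature) following 48 h treatment. Cells had been plated at 500-1,000 per well and settled for 5 h beforehand.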

The nature of assay [7]: qHTS of pediatric cancer cell lines to identify multiple opportunities for drug repurposing: Primary screen for BT-37 cells (AID 1347094). Also: potency is read from the fitted curve at half-maximal effect. Summed up: (§2)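 Primary screen of approved and investigational compounds on cells in growth media at 37 degrees C, 5% CO2. MIPE set at 11-point and NPC set at 8-point dilutions; viability scored by ATP-based luminescence at 48 hours.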
A short description of assay [8]: qHTS of pediatric cancer cell lines to identify multiple opportunities for drug repurposing: Primary screen for NB-EBc1 cells (AID 1347095). Also: potency is read from the fitted curve at half-maximal effect. Summed up:
as §2

Assay [9] is described as follows: qHTS of pediatric cancer cell lines to identify multiple opportunities for drug repurposing: Primary screen for U-2 OS cells (AID 1347096). Also: nearly all actives have a fitted effect of over 50% in size. Also: potency is read from the fitted curve at half-maximal effect. Summed up:
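Viability after 48 h compound treatment at 37C, 500-1,000 cells/well, read as ATP luminescence with CellTiter-Glo. Primary screens used 11-point (MIPE, 0.78 nM-46 µM) or 8-point (NPC, 0.59 nM-46 µM) final concentrations; follow-up screens used 11-point dilutions.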

Assay [10] is described as follows: qHTS of pediatric cancer cell lines to identify multiple opportunities for drug repurposing: Primary screen for Saos-2 cells (AID 1347097). Also: nearly all actives have a fitted effect of over 40% in size. Summed up:
as §2

SMILES strings stand for the structures. Several values for one entry are separate records, joined by “and”; a condition that tells them apart may be missing. Equal values may be shown once. Records with an inconclusive call do not appear. Activity calls are given as the source filed them. Unless noted, calls follow the shape of the dose curve; as a rule, active = well fitted curve in the direction sought with a large enough effect; inconclusive = small, poorly fitted or top-dose-only effect, or another doubt; inactive = no such curve, though single readings can be large; an effect the other way counts as inactive or inconclusive.

Sequence of Nucleoprotein (Lymphocytic choriomeningitis virus (strain Armstrong)) (P09992 whole entry, looked up): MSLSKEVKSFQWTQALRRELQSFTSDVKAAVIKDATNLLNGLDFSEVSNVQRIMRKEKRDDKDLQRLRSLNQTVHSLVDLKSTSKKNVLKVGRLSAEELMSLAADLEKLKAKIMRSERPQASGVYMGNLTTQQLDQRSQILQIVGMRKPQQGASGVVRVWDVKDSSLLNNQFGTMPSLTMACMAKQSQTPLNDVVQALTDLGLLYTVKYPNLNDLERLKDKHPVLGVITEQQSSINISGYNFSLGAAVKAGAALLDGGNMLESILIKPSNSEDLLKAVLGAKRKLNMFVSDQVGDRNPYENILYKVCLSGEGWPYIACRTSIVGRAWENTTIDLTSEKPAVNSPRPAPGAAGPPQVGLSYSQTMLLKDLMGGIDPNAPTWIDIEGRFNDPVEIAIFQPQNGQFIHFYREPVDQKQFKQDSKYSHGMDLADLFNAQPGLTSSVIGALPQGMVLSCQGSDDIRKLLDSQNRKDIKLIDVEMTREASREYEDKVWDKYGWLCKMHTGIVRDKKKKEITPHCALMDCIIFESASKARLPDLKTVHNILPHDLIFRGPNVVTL

As for `COc1cc(CCN)cc(OC)c1OC`, the Potency result in assay [1], in [2], in assay [3], in assay [4], in assay [5] and in [6] was “inactive” each time. Also, the Potency entry in [7], in [8], in assay [9] and in assay [10] was “inactive” in each case.
Take `CCC(C)(C)c1ccc(O)cc1`: the Potency result in assay [1], in [2], in assay [3], in [4], in assay [5] and in [6] was “inactive” throughout. Further, the Potency result in assay [7], in assay [8], in assay [9] and in assay [10] was “inactive” each time.
Consider `CC(NC(C)(C)C)C(=O)c1cccc(Cl)c1` (stereo not given), for which the Potency entry in assay [1], in assay [2], in [3], in assay [4], in [5] and in assay [7] was “inactive” throughout. In addition, the Potency result in assay [8], in assay [9] and in assay [10] was “inactive” in each case. In addition, the Potency in [6] was 1.1 nM (active) and 29.6 µM (active).
As to `C[C@H](N)C(=O)c1ccccc1`, the Potency entry in assay [1], in assay [2], in assay [3], in [4], in [5] and in assay [6] was “inactive” each time. The Potency result in [7], in assay [8], in assay [9] and in assay [10] was “inactive” throughout.
`CNC(C)(C)Cc1ccccc1`: the Potency result in [1], in assay [2], in assay [3], in assay [4], in assay [5] and in assay [6] was “inactive” each time. The Potency result in assay [7], in assay [8], in [9] and in assay [10] was “inactive” throughout.
Turning to `CN1C(=O)COc2c(C(=O)NC3CN4CCC3CC4)cc(Cl)cc21` (stereo not given), the Potency entry in [1], in [2], in assay [3], in assay [4], in assay [5] and in assay [6] was “inactive” throughout. Also, the Potency result in assay [7], in assay [8], in assay [9] and in [10] was “inactive” each time.
In the case of `CCC1(c2ccccc2)C(=O)N(COC)C(=O)N(COC)C1=O`, the Potency result in assay [1], in assay [2], in [3], in [4], in assay [5] and in assay [6] was “inactive” throughout. Further, the Potency result in assay [7], in assay [8], in assay [9] and in assay [10] was “inactive” throughout.
Regarding `COP(=S)(OC)Oc1cc(Cl)c(Cl)cc1Cl`, the Potency result in assay [1], in assay [2], in [3], in assay [4], in [5] and in assay [6] was “inactive” each time. In addition, the Potency result in [7], in assay [8], in assay [9] and in assay [10] was “inactive” each time.
In the case of `CCC1(c2ccc(N)cc2)CCC(=O)NC1=O` (stereo not given), the Potency result in assay [1], in assay [2], in assay [3], in [4], in assay [5] and in assay [6] was “inactive” each time. Besides, the Potency result in [7], in [8], in assay [9] and in assay [10] was “inactive” each time.
As for `Oc1ccc(Cl)cc1`, the Potency result in assay [1], in [2], in assay [3], in assay [4], in assay [5] and in assay [6] was “inactive” throughout. Also, the Potency entry in [7], in assay [8], in [9] and in [10] was “inactive” each time.
Turning to `O=C1c2ccccc2C(=O)c2ccccc21`, the Potency result in [1], in assay [2], in [3], in assay [4], in assay [5] and in [6] was “inactive” each time. Besides, the Potency result in [7], in assay [8], in assay [9] and in [10] was “inactive” throughout.
For `CC(C)(C)NCC(O)c1ccccc1Cl` (stereo not given), the Potency entry in [1], in assay [2], in assay [3], in assay [4], in assay [5] and in assay [6] was “inactive” throughout. Also, the Potency result in [7], in assay [8], in assay [9] and in [10] was “inactive” in each case.
As to `CC(C)N(CCC(C(N)=O)(c1ccccc1)c1ccccn1)C(C)C` (stereo not given), the Potency result in assay [1], in [2], in assay [3], in assay [4], in [5] and in assay [6] was “inactive” throughout. Further, the Potency entry in assay [7], in assay [8], in [9] and in assay [10] was “inactive” each time.
As to `CC(C)C[C@H](CN)CC(=O)O`, the Potency result in assay [1], in assay [2], in [3], in assay [4], in assay [5] and in [7] was “inactive” in each case. The Potency entry in [8], in assay [9] and in [10] was “inactive” each time. The Potency in [6] is 23.5 µM (active).
For the molecule `C[C@@H](N)[C@@H](O)c1ccccc1`, the Potency result in assay [1], in assay [2], in [3], in assay [4], in [5] and in assay [6] was “inactive” throughout. The Potency entry in assay [7], in [8], in [9] and in [10] was “inactive” each time.
For `O=C(O)c1ccc(=O)[nH]c1`, the Potency entry in [1], in [2], in assay [3], in assay [4], in [5] and in assay [6] was “inactive” in each case. Besides, the Potency entry in assay [7], in assay [8], in [9] and in assay [10] was “inactive” each time.
Consider `O=C1OC(c2ccc(O)c(S(=O)(=O)O)c2)(c2ccc(O)c(S(=O)(=O)O)c2)c2c(Br)c(Br)c(Br)c(Br)c21`, for which the Potency result in assay [1], in assay [2], in [3], in assay [4], in assay [5] and in assay [6] was “inactive” each time. The Potency entry in [7], in assay [8], in [9] and in assay [10] was “inactive” throughout.
On to `c1ccc(CN2CCNCC2)cc1`, for which the Potency entry in [1], in assay [2], in assay [3], in assay [4], in assay [5] and in assay [6] was “inactive” each time. In addition, the Potency result in assay [7], in [8], in assay [9] and in assay [10] was “inactive” throughout.
For `NC(=O)CS(=O)C(c1ccccc1)c1ccccc1` (stereo not given), the Potency entry in [1], in assay [2], in assay [3], in assay [4], in [5] and in [6] was “inactive” each time. The Potency result in assay [7], in [8], in assay [9] and in [10] was “inactive” each time.
Consider `O=P1(N(CCCl)CCCl)NCCCO1` (stereo not given), for which the Potency entry in assay [1], in [2], in assay [3], in assay [4], in assay [5] and in [6] was “inactive” in each case. The Potency entry in assay [7], in [8], in assay [9] and in assay [10] was “inactive” each time.
For the molecule `C[C@](O)(CS(=O)(=O)c1ccc(F)cc1)C(=O)Nc1ccc(C#N)c(C(F)(F)F)c1`, the Potency result in assay [1], in assay [2] and in assay [10] was “inactive” throughout. Also, the Potency is 0.743 µM (active) in assay [3]; 3.72 µM (active) in [4]; 2.96 µM (active) in [5]; 0.469 µM (active) in [6]; 19.3 µM (active) in assay [7]; 4.69 µM (active) in [8]. Moreover, the Potency in [9] was 14.8 µM (active).
As to `NC(=O)c1cc([N+](=O)[O-])cc([N+](=O)[O-])c1`, the Potency entry in assay [1], in [2], in assay [3], in [4], in assay [5] and in assay [6] was “inactive” in each case. Also, the Potency result in [7], in [8], in assay [9] and in [10] was “inactive” in each case.
